Consider 12 molecules from PubChem BioAssay (EPA / NIEHS).

Test [1] has as its target AR (gene 367) (UniProt P10275). Briefly: ACEA_AR_antagonist_80hr: ACEA Biosciences xCELLigence Real-Time Cell Analysis on Androgen Receptor Antagonism for Proliferation (AID 2283787).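 Also: 22Rv1 human prostate cancer cells with growth followed by electrical impedance; hits lower the impedance growth signal relative to DMSO.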 Put shortly: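 Impedance readout (RT-CES), 80 h post-dose; loss-of-signal vs DMSO baseline. 22Rv1 cells in assay medium. Compounds: 8-pt 1:4 series, max 100 uM final, up to 0.5% DMSO; n = 2.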

Test [2] deals with Estrogen receptor beta (Homo sapiens) (UniProt Q92731). Put plainly: ATG_hERb_XSP1: Attagene TRANS-FACTORIAL Multi-Species (XSP1) HepG2 Assay for human Estrogen Receptor (ESR2) (AID 2283788). Put shortly: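 Read-out: reporter mRNA induction by RT-PCR, HpaI digestion and capillary electrophoresis fluorescence, fitted in positive direction relative to DMSO baseline. Human liver HepG2 cells expressing ERβ-Gal4 fusion, dosed 24 h, medium containing 3 nM 6-alpha-fluorotestosterone.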
Sequence of Estrogen receptor beta (Homo sapiens) (Q92731 whole entry, looked up, the tested form may be a part): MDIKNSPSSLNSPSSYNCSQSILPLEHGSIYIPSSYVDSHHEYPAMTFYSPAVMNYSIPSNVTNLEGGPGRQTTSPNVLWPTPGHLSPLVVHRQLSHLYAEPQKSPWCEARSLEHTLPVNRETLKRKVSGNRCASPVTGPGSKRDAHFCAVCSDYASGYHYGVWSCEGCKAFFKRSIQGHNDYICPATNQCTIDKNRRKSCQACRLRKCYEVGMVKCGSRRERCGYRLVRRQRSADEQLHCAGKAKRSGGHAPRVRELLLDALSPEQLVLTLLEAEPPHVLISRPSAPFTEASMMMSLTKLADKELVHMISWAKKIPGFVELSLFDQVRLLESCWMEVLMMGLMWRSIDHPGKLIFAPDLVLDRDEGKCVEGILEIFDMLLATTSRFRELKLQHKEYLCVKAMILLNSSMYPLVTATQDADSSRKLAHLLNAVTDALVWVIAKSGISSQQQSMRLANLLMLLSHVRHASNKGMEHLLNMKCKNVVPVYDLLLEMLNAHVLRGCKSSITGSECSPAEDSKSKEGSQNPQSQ

For test [3], the target named is GAL4 Transcription Factor (Internal Marker), GAL4 (gene 855828) (UniProt P04386). Briefly: ATG_GAL4_XSP1: Attagene TRANS-FACTORIAL Multi-Species (XSP1) HepG2 Assay for GAL4 Transcription Factor (Internal Marker) (AID 2283789). Put shortly:
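HepG2 cells transiently transfected with multiplexed GAL4-UAS reporter units were exposed for 24 h with 3 nM 6-alpha-fluorotestosterone present. Reporter mRNA was quantified by RT-PCR, FAM labelling, HpaI digestion and capillary electrophoresis; background-control readout, gain-of-signal versus DMSO.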

Test [4] in a line: ATG_M_06_XSP1: Attagene TRANS-FACTORIAL Multi-Species (XSP1) HepG2 Assay for M06 Transcription Factor (Internal Marker) (AID 2283790). Put shortly: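 Transfected HepG2 multi-reporter system treated 24 h in the presence of 3 nM 6-alpha-fluorotestosterone. The M06 internal marker transcript was quantified by RT-PCR with capillary electrophoresis as a background control, and gain of signal was scored versus DMSO.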

The nature of test [5]: ATG_M_61_XSP1: Attagene TRANS-FACTORIAL Multi-Species (XSP1) HepG2 Assay for M61 Transcription Factor (Internal Marker) (AID 2283797). Put shortly: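 HepG2 cells transiently transfected with multiplexed GAL4-driven reporter units, dosed 24 h with 3 nM 6-alpha-fluorotestosterone present. Reporter mRNA quantified by RT-PCR, 6-FAM labelling, HpaI digestion and capillary electrophoresis; internal-marker background control, gain of signal versus DMSO.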

Test [6] deals with Peroxisome proliferator-activated receptor gamma (Homo sapiens) (UniProt P37231). Put plainly: ATG_hPPARg_XSP1: Attagene TRANS-FACTORIAL Multi-Species (XSP1) HepG2 Assay for human Peroxisome Proliferator-activated Receptor gamma (PPARg) (AID 2283800). Put shortly: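 HepG2 cells transiently transfected with GAL4-UAS reporter units carrying chimeric NR-Gal4 proteins; 3 nM 6-alpha-fluorotestosterone present. After 24 h dosing, reporter mRNA quantified by RT-PCR and capillary electrophoresis; gain of signal relative to DMSO.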
Sequence of Peroxisome proliferator-activated receptor gamma (Homo sapiens) (P37231 whole entry, looked up, the tested form may be a part): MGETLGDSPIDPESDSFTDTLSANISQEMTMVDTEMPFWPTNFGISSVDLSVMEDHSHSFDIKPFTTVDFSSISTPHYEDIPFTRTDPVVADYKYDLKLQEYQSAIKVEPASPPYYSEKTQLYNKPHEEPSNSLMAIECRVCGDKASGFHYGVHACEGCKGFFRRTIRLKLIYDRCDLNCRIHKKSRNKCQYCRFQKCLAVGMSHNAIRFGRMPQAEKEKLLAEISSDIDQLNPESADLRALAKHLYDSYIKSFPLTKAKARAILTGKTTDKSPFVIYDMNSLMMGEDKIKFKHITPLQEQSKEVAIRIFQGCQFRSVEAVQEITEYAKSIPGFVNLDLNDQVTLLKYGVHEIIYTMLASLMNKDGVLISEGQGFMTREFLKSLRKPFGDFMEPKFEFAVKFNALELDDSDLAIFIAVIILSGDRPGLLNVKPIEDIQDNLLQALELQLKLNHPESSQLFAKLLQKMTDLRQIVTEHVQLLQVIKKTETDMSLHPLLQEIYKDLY

Test [7] addresses Nuclear receptor subfamily 1 group I member 2 (Mus musculus) (UniProt O54915). Briefly: ATG_mPXR_XSP1: Attagene TRANS-FACTORIAL Multi-Species (XSP1) HepG2 Assay for mouse Pregnane X Receptor (PXR) (AID 2283803). Summed up: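 Transiently transfected HepG2 cells expressing a receptor-Gal4 chimera drive a GAL4-UAS reporter; 3 nM 6-alpha-fluorotestosterone included. Reporter mRNA read 24 h post-dose by RT-PCR and capillary electrophoresis; gain of signal relative to DMSO.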

Test [8] addresses human Thyroid hormone Receptor alpha (TRa), THRA (gene 7067) (UniProt P10827). Put plainly: ATG_hTRa_XSP1: Attagene TRANS-FACTORIAL Multi-Species (XSP1) HepG2 Assay for human Thyroid hormone Receptor alpha (TRa) (AID 2283805). Put shortly: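 HepG2 cells transiently transfected with GAL4-UAS reporter units expressing chimeric NR-Gal4 proteins, dosed 24 hours with 3 nM 6-alpha-fluorotestosterone present. Reporter mRNA measured by RT-PCR and capillary electrophoresis; gain of signal fitted versus DMSO.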

For test [9], the system named is turtle Thyroid Hormone Receptor, alpha (TRa), gene 101949057. Put plainly: ATG_trTRa_XSP1: Attagene TRANS-FACTORIAL Multi-Species (XSP1) HepG2 Assay for turtle Thyroid Hormone Receptor, alpha (TRa) (AID 2283806). Put shortly: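 HepG2 cells transiently transfected with GAL4-UAS reporter units and chimeric receptor-Gal4 constructs, with 3 nM 6-alpha-fluorotestosterone present. Reporter mRNA was quantified 24 h after dosing by RT-PCR, 6-FAM labelling and capillary electrophoresis; gain of signal versus DMSO.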

Test [10] has as its target zebrafish Thyroid Hormone Receptor alpha (TRa), thraa (gene 30670) (UniProt Q98867). Put plainly: ATG_zfTRa_XSP1: Attagene TRANS-FACTORIAL Multi-Species (XSP1) HepG2 Assay for zebrafish Thyroid Hormone Receptor alpha (TRa) (AID 2283807). Summed up:
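HepG2 cells transiently transfected with GAL4-UAS reporter units including a zebrafish TRa–Gal4 chimera, dosed 24 h with 3 nM 6-alpha-fluorotestosterone present. Reporter mRNA quantified by RT-PCR and capillary electrophoresis; gain versus DMSO.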

For test [11], the target named is human Thyroid hormone Receptor beta (TRb), THRB (gene 7068) (UniProt P10828). Briefly: ATG_hTRb_XSP1: Attagene TRANS-FACTORIAL Multi-Species (XSP1) HepG2 Assay for human Thyroid hormone Receptor beta (TRb) (AID 2283808). Put shortly: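 HepG2 cells transiently transfected with reporter units driving GAL4-UAS reporters for chimeric NR-Gal4 proteins; 24 h chemical exposure with 3 nM 6-alpha-fluorotestosterone present. Reporter mRNA quantified by RT-PCR and capillary electrophoresis, gain of signal versus DMSO.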

Test [12] concerns the target zebrafish Thyroid Hormone Receptor beta (TRb), thrb (gene 30607) (UniProt Q9PVE4). Briefly: ATG_zfTRb_XSP1: Attagene TRANS-FACTORIAL Multi-Species (XSP1) HepG2 Assay for zebrafish Thyroid Hormone Receptor beta (TRb) (AID 2283809). Put shortly: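 HepG2 cells transiently transfected with multiplexed GAL4-UAS reporter units expressing chimeric zebrafish TRb–Gal4. Dosed 24 h with 3 nM 6-alpha-fluorotestosterone present; reporter mRNA measured by RT-PCR, HpaI digestion and capillary electrophoresis; gain of signal versus DMSO.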

The nature of test [13]: ATG_XTT_Cytotoxicity_XSP1: Cytotoxicity Assessment in the Attagene TRANS-FACTORIAL Multi-Species (XSP1) HepG2 Assay (AID 2283810). Summed up: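 XTT viability readout taken at 24 hours post-dosing in HepG2 liver cells co-treated with 3 nM 6-alpha-fluorotestosterone. Signal loss relative to DMSO controls reflects cytotoxicity.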
Test [14] can be described thus: ATG_M_06_XSP2: Attagene TRANS-FACTORIAL Multi-Species (XSP2) HepG2 Assay for M06 Transcription Factor (Internal Marker) (AID 2283811).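 Also: hits are increases in signal above the DMSO baseline.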 Summed up: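 HepG2 cells transiently transfected with GAL4-UAS multi-reporter constructs, dosed 24 h with 3 nM 6-alpha-fluorotestosterone plus 1.5 nM norgestrel present to stimulate androgen receptor. Reporter mRNA quantified by RT-PCR, 6-FAM labelling, HpaI digestion and capillary electrophoresis; gain-of-signal fitted versus DMSO baseline.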

Test [15] has as its system turtle Estrogen Receptor (ERa), gene 101933533. Briefly: ATG_trERa_XSP2: Attagene TRANS-FACTORIAL Multi-Species (XSP2) HepG2 Assay for turtle Estrogen Receptor (ERa) (AID 2283812).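 Also: human HepG2 liver cells transiently expressing turtle ERa-Gal4 chimeric receptor; actives raise reporter signal above DMSO so AC50 reflects agonist activity.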 Summed up:
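HepG2 cells transiently transfected with GAL4-UAS reporter units expressing turtle ERa-Gal4 chimera. Reporter mRNA measured after 24 h dosing by RT-PCR, fluorescent labelling and capillary electrophoresis; gain of signal fitted versus DMSO.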

The target of test [16] is Estrogen receptor beta (Homo sapiens) (UniProt Q92731). Put plainly: ATG_hERb_XSP2: Attagene TRANS-FACTORIAL Multi-Species (XSP2) HepG2 Assay for human Estrogen Receptor (ERb) (AID 2283813).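 Also: actives raise reporter mRNA above DMSO so AC50 reflects agonist induction.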 Put shortly: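 HepG2 cells transiently transfected with GAL4-UAS reporter units and chimeric human ERb-Gal4, 24 h exposure. Reporter mRNA quantified by RT-PCR with FAM labelling, HpaI digestion and capillary electrophoresis; gain of signal versus DMSO.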

In test [17] the target is GAL4 Transcription Factor (Internal Marker), GAL4 (gene 855828) (UniProt P04386). Briefly: ATG_GAL4_XSP2: Attagene TRANS-FACTORIAL Multi-Species (XSP2) HepG2 Assay for GAL4 Transcription Factor (Internal Marker) (AID 2283814).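 Also: GAL4 reporter mRNA background control in MRTU transfected cells not a receptor target.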 Put shortly:
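HepG2 cells transiently transfected with GAL4-UAS reporter units, stimulated with 3 nM 6-alpha-fluorotestosterone plus 1.5 nM norgestrel, dosed 24 h. Reporter mRNA by RT-PCR/capillary electrophoresis; gain-of-signal fit versus DMSO, background control.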

Test [18] deals with chicken Estrogen Receptor (ERa), ESR1 (gene 396099) (UniProt P06212). Briefly: ATG_chERa_XSP2: Attagene TRANS-FACTORIAL Multi-Species (XSP2) HepG2 Assay for chicken Estrogen Receptor (ERa) (AID 2283817).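 Also: actives raise reporter signal above DMSO so AC50 reflects ER activation.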 Summed up: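 HepG2 cells transiently transfected with multiplexed GAL4-UAS reporter units expressing chimeric chicken ERa-Gal4; 24 h compound exposure. Reporter mRNA measured by RT-PCR with 6-FAM labelling, HpaI digestion and capillary electrophoresis; gain-of-signal fitted versus DMSO.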
Sequence of chicken Estrogen Receptor (ERa), ESR1 (gene 396099) (P06212 whole entry, looked up, the tested form may be a part): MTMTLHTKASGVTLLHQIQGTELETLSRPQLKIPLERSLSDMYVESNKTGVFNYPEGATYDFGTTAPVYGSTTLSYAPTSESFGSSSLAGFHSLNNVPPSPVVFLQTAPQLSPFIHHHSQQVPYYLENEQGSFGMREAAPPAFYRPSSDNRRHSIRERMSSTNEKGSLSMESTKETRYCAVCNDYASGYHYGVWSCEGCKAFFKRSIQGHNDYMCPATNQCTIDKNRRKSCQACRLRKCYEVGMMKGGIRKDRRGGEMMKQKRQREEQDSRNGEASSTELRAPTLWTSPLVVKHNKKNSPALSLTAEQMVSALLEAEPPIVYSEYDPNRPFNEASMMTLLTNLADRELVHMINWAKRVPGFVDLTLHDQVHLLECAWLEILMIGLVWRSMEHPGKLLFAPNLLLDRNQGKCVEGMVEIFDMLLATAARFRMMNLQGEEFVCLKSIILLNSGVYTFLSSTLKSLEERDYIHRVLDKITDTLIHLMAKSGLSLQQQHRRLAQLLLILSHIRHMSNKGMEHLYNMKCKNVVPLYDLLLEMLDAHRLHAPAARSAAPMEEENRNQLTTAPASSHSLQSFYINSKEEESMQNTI

For test [19], the system named is zebrafish Estrogen Receptor (ER2a), gene 317734. Put plainly: ATG_zfER2a_XSP2: Attagene TRANS-FACTORIAL Multi-Species (XSP2) HepG2 Assay for zebrafish Estrogen Receptor (ER2a) (AID 2283818).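 Also: hits raise reporter mRNA so AC50 reflects activation of zebrafish ER2a.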 Put shortly: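 HepG2 cells transiently transfected with GAL4-UAS reporter units and chimeric zebrafish ER2a-Gal4, exposed 24 h; medium contains 3 nM 6-alpha-fluorotestosterone and 1.5 nM norgestrel. Reporter mRNA quantified by RT-PCR, HpaI digestion, capillary electrophoresis; gain versus DMSO.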

Test [20] relates to frog Estrogen Receptor (ER), gene 398734. Put plainly: ATG_frER1_XSP2: Attagene TRANS-FACTORIAL Multi-Species (XSP2) HepG2 Assay for frog Estrogen Receptor (ER) (AID 2283821).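 Also: hits raise reporter mRNA above DMSO baseline so potency means agonist or activator.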 Summed up: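 HepG2, transient MRTU transfection, chimeric NR-GAL4/UAS reporters; 24 h compound exposure, 24-well. Readout: reporter mRNA via RT-PCR + capillary electrophoresis, fluorescence. Positive fit vs DMSO baseline.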

Results filed as inconclusive are left out. Activity calls are given as the source filed them. The calls were made as follows: active = hit-call score of the fitted dose curve at least 0.9, where 1 is the maximum; inconclusive = response in the unintended direction; inactive = score below 0.9.

Sequence of AR (gene 367) (P10275 whole entry, looked up): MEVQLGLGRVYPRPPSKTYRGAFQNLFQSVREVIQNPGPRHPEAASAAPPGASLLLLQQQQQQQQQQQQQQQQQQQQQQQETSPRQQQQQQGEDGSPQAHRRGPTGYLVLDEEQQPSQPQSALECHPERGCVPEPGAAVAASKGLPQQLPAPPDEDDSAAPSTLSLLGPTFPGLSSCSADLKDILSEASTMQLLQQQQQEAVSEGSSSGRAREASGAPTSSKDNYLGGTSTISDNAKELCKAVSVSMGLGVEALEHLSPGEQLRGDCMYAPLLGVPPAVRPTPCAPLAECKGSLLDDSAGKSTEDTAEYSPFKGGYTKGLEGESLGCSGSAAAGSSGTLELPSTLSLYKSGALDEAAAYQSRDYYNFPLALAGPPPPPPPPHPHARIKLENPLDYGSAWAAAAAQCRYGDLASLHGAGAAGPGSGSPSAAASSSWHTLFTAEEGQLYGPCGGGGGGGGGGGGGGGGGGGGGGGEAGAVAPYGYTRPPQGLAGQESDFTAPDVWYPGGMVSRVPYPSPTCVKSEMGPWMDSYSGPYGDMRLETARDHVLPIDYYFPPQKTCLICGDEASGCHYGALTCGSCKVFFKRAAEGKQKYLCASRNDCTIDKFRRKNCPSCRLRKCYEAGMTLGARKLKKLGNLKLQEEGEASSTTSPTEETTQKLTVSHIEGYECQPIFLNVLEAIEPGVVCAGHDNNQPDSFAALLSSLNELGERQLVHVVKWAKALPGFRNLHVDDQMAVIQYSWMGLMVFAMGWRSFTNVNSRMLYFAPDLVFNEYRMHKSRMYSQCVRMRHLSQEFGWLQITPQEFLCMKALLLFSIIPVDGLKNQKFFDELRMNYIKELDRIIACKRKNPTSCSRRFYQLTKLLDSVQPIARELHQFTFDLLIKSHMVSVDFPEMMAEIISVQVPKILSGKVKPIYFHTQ
Sequence of GAL4 Transcription Factor (Internal Marker), GAL4 (gene 855828) (P04386 whole entry, looked up, the tested form may be a part): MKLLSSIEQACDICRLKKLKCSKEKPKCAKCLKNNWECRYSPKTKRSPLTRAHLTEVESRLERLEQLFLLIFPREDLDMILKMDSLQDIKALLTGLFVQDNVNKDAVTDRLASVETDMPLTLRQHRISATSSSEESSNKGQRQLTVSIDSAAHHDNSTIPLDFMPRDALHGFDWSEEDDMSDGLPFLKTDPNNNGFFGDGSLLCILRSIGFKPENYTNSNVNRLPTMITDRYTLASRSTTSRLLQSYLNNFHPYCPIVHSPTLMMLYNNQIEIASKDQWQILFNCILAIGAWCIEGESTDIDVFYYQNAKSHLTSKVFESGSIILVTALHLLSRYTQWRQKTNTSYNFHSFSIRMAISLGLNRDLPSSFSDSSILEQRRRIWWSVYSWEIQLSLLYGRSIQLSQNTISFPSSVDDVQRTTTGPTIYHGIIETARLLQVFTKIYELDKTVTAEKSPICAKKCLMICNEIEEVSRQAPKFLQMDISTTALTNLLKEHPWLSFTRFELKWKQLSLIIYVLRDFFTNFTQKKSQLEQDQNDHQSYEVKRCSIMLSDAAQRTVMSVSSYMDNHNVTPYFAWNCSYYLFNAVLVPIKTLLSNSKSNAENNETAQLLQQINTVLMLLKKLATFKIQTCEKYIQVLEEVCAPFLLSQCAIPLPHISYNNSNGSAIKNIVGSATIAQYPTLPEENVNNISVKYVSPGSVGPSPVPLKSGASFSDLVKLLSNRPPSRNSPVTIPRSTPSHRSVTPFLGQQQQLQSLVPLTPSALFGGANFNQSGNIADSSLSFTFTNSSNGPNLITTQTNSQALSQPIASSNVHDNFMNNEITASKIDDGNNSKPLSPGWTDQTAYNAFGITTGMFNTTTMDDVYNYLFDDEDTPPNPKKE
Sequence of human Thyroid hormone Receptor alpha (TRa), THRA (gene 7067) (P10827 whole entry, looked up, the tested form may be a part): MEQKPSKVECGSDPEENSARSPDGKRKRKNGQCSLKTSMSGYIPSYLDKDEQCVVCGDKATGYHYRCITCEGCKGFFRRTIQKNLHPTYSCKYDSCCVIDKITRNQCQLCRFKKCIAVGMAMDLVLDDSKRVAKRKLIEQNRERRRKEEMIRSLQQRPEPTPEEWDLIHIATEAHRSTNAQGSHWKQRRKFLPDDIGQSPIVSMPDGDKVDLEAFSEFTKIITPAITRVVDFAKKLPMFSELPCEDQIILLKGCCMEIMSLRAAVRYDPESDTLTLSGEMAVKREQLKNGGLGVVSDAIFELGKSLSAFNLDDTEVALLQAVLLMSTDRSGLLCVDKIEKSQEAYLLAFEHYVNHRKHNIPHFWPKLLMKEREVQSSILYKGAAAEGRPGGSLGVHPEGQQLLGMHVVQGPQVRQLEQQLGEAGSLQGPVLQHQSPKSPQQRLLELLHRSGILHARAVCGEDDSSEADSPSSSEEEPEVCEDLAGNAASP
Sequence of Nuclear receptor subfamily 1 group I member 2 (Mus musculus) (O54915 whole entry, looked up, the tested form may be a part): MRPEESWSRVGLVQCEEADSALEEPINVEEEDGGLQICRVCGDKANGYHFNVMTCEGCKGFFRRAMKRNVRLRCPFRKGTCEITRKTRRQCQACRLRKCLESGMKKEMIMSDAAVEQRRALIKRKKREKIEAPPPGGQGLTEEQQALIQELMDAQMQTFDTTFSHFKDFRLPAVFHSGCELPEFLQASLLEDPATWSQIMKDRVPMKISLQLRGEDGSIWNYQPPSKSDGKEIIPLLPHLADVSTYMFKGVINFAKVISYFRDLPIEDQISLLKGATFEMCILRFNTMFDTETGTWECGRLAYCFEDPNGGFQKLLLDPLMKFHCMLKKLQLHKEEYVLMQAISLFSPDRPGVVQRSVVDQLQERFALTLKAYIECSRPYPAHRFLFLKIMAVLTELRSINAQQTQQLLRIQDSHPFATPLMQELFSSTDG
Sequence of zebrafish Thyroid Hormone Receptor alpha (TRa), thraa (gene 30670) (Q98867 whole entry, looked up, the tested form may be a part): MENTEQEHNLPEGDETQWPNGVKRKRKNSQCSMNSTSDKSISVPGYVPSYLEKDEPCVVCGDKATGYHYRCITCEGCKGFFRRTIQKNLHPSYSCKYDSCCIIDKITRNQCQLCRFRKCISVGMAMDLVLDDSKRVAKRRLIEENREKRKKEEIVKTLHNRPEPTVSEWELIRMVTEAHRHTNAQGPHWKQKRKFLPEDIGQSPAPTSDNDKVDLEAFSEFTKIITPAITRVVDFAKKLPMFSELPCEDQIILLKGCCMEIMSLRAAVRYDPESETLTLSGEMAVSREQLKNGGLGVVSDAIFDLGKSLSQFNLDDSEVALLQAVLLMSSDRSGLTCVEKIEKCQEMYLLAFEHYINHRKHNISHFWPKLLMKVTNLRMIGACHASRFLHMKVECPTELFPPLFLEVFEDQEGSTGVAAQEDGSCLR

Take `NC(=NCCCCCCN=C(N)/N=C(\N)Nc1ccc(Cl)cc1)/N=C(\N)Nc1ccc(Cl)cc1`: the AC50 in test [1] was 9.25 µM (active).
On to `C[C@]12CC[C@@H]3c4ccc(O)cc4CC[C@H]3[C@@H]1C[C@@H](O)[C@@H]2O`, for which the AC50 was 0.0105 µM (active) in [2]; 0.0306 µM (active) in test [15]; 0.0102 µM (active) in test [16]; 0.0725 µM (active) in [18]; 0.1 µM (active) in test [19]. For the same molecule, the molecule was classed as inactive in test [3], in test [4], in [5], in test [6], in [7] and in test [8]. For the same molecule, the molecule was classed as inactive in [9], in [10], in test [11], in [12], in [13] and in test [14]. In addition, the molecule was called inactive in [17] and in test [20].
`CC(=O)Nc1ccc(O)cc1`: the molecule was classed as inactive in [1].
For `CCCCCCc1ccc(N)cc1`, in test [1], the molecule was classed as inactive.
Consider `CN(Cc1cnc2nc(N)nc(N)c2n1)c1ccc(C(=O)N[C@@H](CCC(=O)O)C(=O)O)cc1`, for which, in test [1], the AC50 is 0.39 µM (active).
Take `Cc1cc(C(=C2C=CC(=Nc3ccc(S(=O)(=O)O)cc3)C=C2)c2ccc(Nc3ccc(S(=O)(=O)O)cc3)cc2)cc(S(=O)(=O)O)c1N`: the molecule was classed as inactive in [1].
`CCCCc1ccc2ccccc2c1S(=O)(=O)O`: the outcome in test [1] was inactive.
As to `COc1cc([N+](=O)[O-])ccc1N`, the AC50 in test [1] was 2.99 µM (active).
With `CC(C)[C@@H]1CC[C@@H](C)C[C@H]1O`, the AC50 in test [1] is 0.48 µM (active).
Regarding `CC(O)COc1ccccc1` (stereo not given), the result in test [1] was inactive.
For the molecule `O=C(c1ccccc1)c1ccccc1`, in test [1], the call was inactive.
Consider `CCCCCCCCCC=CCC1CC(=O)OC1=O` (stereo not given), for which the call in [1] was inactive.
